RAD54 branch = blocks human RAD54 Holliday junction branch migration; Q92698; FAM/BHQ fluorescence; inhibition, % at 10.4 µM; actives 0.14% (n = 360,000); AID 602329;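 active = mean normalized replicate activity at least 40 and at least half of replicates scoring 40 or more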;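 note: inhibitors cause a drop in the FAM fluorescence signal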
MLL AF4-AF9 inh = blocks AF4 peptide binding to human AF9; P42568; inhibition, % at 10 µM; actives 0.47% (n = 350,000); AlphaScreen, biotin-AF4 peptide binding to FLAG-AF9;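 active = every replicate reaching a set inhibition limit, whatever the replicate mean, cut at about 25% in these data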
RAD52 inh = inhibitors of human RAD52 DNA annealing; P43351; recombinant RAD52 DNA annealing, FRET fluorescence; inhibition, % at 18.7 µM; actives 0.46% (n = 360,000);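 active = every replicate showing at least 50% inhibition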
Target sequence (P43351 whole entry, looked up): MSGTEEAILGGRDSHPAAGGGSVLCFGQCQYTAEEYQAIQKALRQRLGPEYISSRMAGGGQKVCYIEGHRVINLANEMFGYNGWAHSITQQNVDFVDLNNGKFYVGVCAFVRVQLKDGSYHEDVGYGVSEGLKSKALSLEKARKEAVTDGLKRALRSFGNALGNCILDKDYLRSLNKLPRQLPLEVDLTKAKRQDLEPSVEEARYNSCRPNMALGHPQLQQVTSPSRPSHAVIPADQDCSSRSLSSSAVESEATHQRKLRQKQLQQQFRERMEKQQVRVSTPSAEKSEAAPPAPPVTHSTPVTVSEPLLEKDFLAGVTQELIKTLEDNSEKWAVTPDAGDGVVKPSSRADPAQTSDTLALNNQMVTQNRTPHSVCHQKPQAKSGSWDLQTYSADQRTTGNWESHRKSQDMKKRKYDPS
ERAP1 HTS inh = blocks human ERAP1 aminopeptidase activity; Q9NZ08; recombinant ERAP1, Leu-AMC fluorescence, 60 min; inhibition, % at 10.7 µM; actives 0.15% (n = 340,000); AID 652197;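 active = mean replicate inhibition of at least 30%, or all replicates individually reaching that 30% level; inactive = mean below 30% and not every replicate reaching it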
INS-1E GSIS act = GLuc luminescence reporter in INS-1E cells, primary screen for activators of glucose-dependent secretion of insulin; INS-1E GLuc reporter insulin secretion, 2-3 h; activation, % at 16.6 µM; actives 0.61% (n = 370,000); AID 743287;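 active = lowest replicate activation of at least 40%, so every replicate reaches that level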
PGC1a acetyl inh = modulators of PGC1a acetylation; U2OS PGC1a acetylation, AlphaScreen anti-acetyl-lysine; with virally co-expressed GCN5 acetyltransferase; inhibition, % at 15.6 µM; actives 0.17% (n = 350,000);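 active = every replicate shows inhibition of at least 40%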
Each line names hits and unclear results; the compound was inactive in the other large screens. Sampled rows, rich in hits. Any-hit rate of the full collection: about 1.4%.

Fc1cccc(Cc2c(-c3ccco3)nc3ccc(Br)cn23)c1	none
CCC(=O)Nc1ccc(Cl)c(NC(=S)NC(=O)COc2ccc(Cl)cc2)c1	INS-1E GSIS act 43.9 (no result: RAD54 branch, MLL AF4-AF9 inh, RAD52 inh, ERAP1 HTS inh, PGC1a acetyl inh)
O=C(c1ccccc1Cl)N1CCNCC1	PGC1a acetyl inh 67 (no result: RAD54 branch, MLL AF4-AF9 inh, RAD52 inh, ERAP1 HTS inh)
O=C(C[C@@H]1CC[C@@H]2[C@H](COC[C@H](O)CN2S(=O)(=O)c2ccccc2)O1)N1CCOCC1	none
C[C@@H]1C/C=C\C[C@H](c2ccc3c(c2)OCO3)NC(=O)[C@@H](c2ccccc2)CC(=O)N1	none (no result: RAD54 branch, MLL AF4-AF9 inh, RAD52 inh, ERAP1 HTS inh, PGC1a acetyl inh)
COc1ccc(CC(=O)OCN2C(=O)c3ccccc3C2=O)cc1	none (no result: MLL AF4-AF9 inh, RAD52 inh, ERAP1 HTS inh)
C[C@H]1CCCCO[C@@H](CN(C)Cc2ccc(C(=O)Nc3ccccc3N)cc2)[C@@H](C)CN([C@@H](C)CO)C(=O)c2cc(N(C)C)ccc2O1	none (no result: RAD54 branch, MLL AF4-AF9 inh, RAD52 inh, ERAP1 HTS inh, PGC1a acetyl inh)
Cc1ccsc1C(=O)Nc1cc(Cl)ccc1-n1cncn1	PGC1a acetyl inh 61
O=C(C[C@H]1CC[C@H]2[C@@H](COC[C@H](O)CN2C(=O)Nc2ccccc2)O1)NCCc1ccncc1	none
COc1ccc2cc(CCNC(=O)C(C)C)c(=O)[nH]c2c1	MLL AF4-AF9 inh 31 (no result: INS-1E GSIS act)
COc1cc(C(=O)OCCN2CCCCC2)ccc1O	none (no result: MLL AF4-AF9 inh, RAD52 inh, ERAP1 HTS inh, INS-1E GSIS act)
CCN(CC)c1ccc(Nc2nc(Cl)ncc2Br)cc1	MLL AF4-AF9 inh 27.1
N#CCCCc1cc2ccccc2cn1	INS-1E GSIS act 51
CC(=O)N1CC2(C1)[C@@H](c1ccc(-c3ccc(F)cc3)cc1)[C@@H](CO)N2C(C)=O	none (no result: RAD54 branch)
Cc1ccccc1S(=O)(=O)N1CCCCN2[C@H](CO)[C@H](c3ccc(-c4ccccc4)cc3)[C@@H]2C1	none (no result: INS-1E GSIS act)
C=C1C(=O)[C@]23C[C@H]1CC[C@H]2[C@]1(C)[C@@H](O)CC[C@@](C)(C(=O)O)[C@H]1C[C@@H]3O	none (no result: ERAP1 HTS inh)
CCCn1nc(NC(=O)c2ccco2)c2cc3cc(C)ccc3nc21	none (no result: ERAP1 HTS inh)
CCCCCCOC(=O)C[N+](C)(C)CCOC1CC2CCC1(C)C2(C)C (stereo not drawn)	none (no result: MLL AF4-AF9 inh, RAD52 inh, ERAP1 HTS inh, INS-1E GSIS act)
C[C@H]1CN([C@@H](C)CO)C(=O)Cc2cc(NC(=O)Nc3ccc4c(c3)OCO4)ccc2O[C@H]1CN(C)CC1CCCCC1	none
Cc1cc(-c2nn(-c3ccccc3F)cc2CNCCc2cnc[nH]2)c(C)s1	MLL AF4-AF9 inh 29
CCSc1nnc2ccc(-c3cccs3)nn12	INS-1E GSIS act 43
COc1ccc2c3c([nH]c2c1)[C@@H](CO)N(Cc1nccs1)CC31CCN(Cc2cncnc2)CC1	RAD52 inh 50.4 (no result: RAD54 branch)
O=C(Nc1cc(F)ccc1F)N1[C@@H]2CNC[C@H]1C2c1ccc(-c2ccncc2)cc1 (stereo partly drawn)	none (no result: RAD54 branch)
O=C(C1CC1)N1CC2(C1)[C@@H](c1ccccc1)[C@@H](CO)N2CC1CCCC1	none (no result: RAD54 branch, PGC1a acetyl inh)
Cc1cccc(S(=O)(=O)N2CCCCN3[C@@H](CO)[C@H](c4ccc(-c5ccccc5)cc4)[C@@H]3C2)c1	RAD52 inh 68 (no result: INS-1E GSIS act)
COCCCNC(=O)/C(C#N)=C1\N=C(NC(=O)c2cccs2)c2ccccc21	ERAP1 HTS inh 54 (no result: RAD54 branch)
CCCN(CCC)c1nc2ccccc2n2c(C)nnc12	none (no result: MLL AF4-AF9 inh, RAD52 inh, ERAP1 HTS inh, INS-1E GSIS act, PGC1a acetyl inh)
CCC1CCCCN1Cc1c(O)ccc2c(=O)c(-c3ccccc3OC)coc12 (stereo not drawn)	MLL AF4-AF9 inh 29.1
COc1ccc(C2NCCc3c2[nH]c2ccccc32)cc1CN1CCc2cc(OC)c(OC)cc2C1C (stereo not drawn)	none (no result: RAD54 branch, MLL AF4-AF9 inh, RAD52 inh, ERAP1 HTS inh, INS-1E GSIS act)
CCn1c(SCC(=O)NC2CCCCC2)nc2ccccc2c1=O	ERAP1 HTS inh 55
CC(=O)N1CCCc2cc(S(=O)(=O)N3CCCC(C(=O)NCc4ccccc4Cl)C3)ccc21 (stereo not drawn)	MLL AF4-AF9 inh 31.6
COc1cc2c(cc1N)-c1ccc(N)cc1C2=O	MLL AF4-AF9 inh 35.1 (no result: INS-1E GSIS act, PGC1a acetyl inh)
CCCC(=O)Nc1c(C(=O)OCC)oc2ccccc12	INS-1E GSIS act 41
CCOC(=O)c1[nH]c2ccc(Br)cc2c1NC(=O)CCN1CCOCC1	ERAP1 HTS inh 34 (no result: MLL AF4-AF9 inh)
O=C(C[C@H]1CC[C@@H]2NC[C@H](O)COC[C@H]2O1)NCCN1CCCC1	none (no result: RAD54 branch)
COc1ccc(CCNC(=O)CCC(=O)c2cccs2)cc1OC	INS-1E GSIS act 103 (no result: PGC1a acetyl inh)
COc1cccc(-c2cnc3c(c2)C(=O)N([C@H](C)CO)C[C@H](C)[C@H](CN(C)Cc2ccc(C(=O)O)cc2)O3)c1	none
COc1ccc(NC(=O)N(C)C[C@@H]2Oc3ccc(NC(=O)Cn4cnnn4)cc3C(=O)N([C@@H](C)CO)C[C@H]2C)cc1	none
CC(C)(C)c1cc(NCc2ccccn2)n2ncc(-c3ccc(Cl)cc3)c2n1	none (no result: ERAP1 HTS inh, INS-1E GSIS act)
C=CCN(c1ccc(C(=O)Nc2ccc3c(c2)OCO3)cc1)S(C)(=O)=O	PGC1a acetyl inh 93 (no result: RAD54 branch)
COc1ccccc1C(NC(C)=O)c1cc(Cl)c2cccnc2c1O (stereo not drawn)	PGC1a acetyl inh 46
Cc1nnc(NC(=O)CSc2nnc(CCNC(=O)c3ccccc3F)n2C)s1	MLL AF4-AF9 inh 42
CCNC(=O)C[C@@H]1C=C[C@@H](NS(=O)(=O)c2ccc(C)cc2)[C@@H](CO)O1	none
C#CC(=O)N(c1ccc(OC)cc1OC)C(C(=O)NC1CCCC1)c1cccs1 (stereo not drawn)	PGC1a acetyl inh 95 (no result: RAD54 branch)
O=C1N[C@@H](Cc2ccccc2)COCc2cn(nn2)CC[C@H]1Cc1ccccc1	none (no result: RAD54 branch, PGC1a acetyl inh)
O=S(=O)(c1ccccc1)N1C[C@H]2[C@@H](c3ccccc31)[C@H](CO)N2Cc1ccccc1	none
O=C(C1CCC(CNc2c(N3CCOCC3)c(=O)c2=O)CC1)N1CCN(c2ccccc2)CC1 (stereo not drawn)	MLL AF4-AF9 inh 40
O=C(Nc1cccnc1)/C(N=Nc1cccnc1)=C(\O)c1ccccc1	INS-1E GSIS act 74.7 (no result: RAD54 branch, MLL AF4-AF9 inh, RAD52 inh, ERAP1 HTS inh, PGC1a acetyl inh)
COc1ccc(S(=O)(=O)N2CC[C@H]3[C@@H](CO)N(C)c4ccc(C5=CCCCC5)cc4[C@H]32)cc1	none (no result: ERAP1 HTS inh)
COc1ccc(NC(=O)N2[C@@H]3CNC[C@H]2C3c2ccc(-c3ccc(OC)cc3)cc2)cc1 (stereo partly drawn)	none (no result: RAD54 branch)
COC(=O)[C@H]1Cc2c([nH]c3ccccc23)[C@H](c2ccccc2)N1	none
O=C(NCC[C@H]1CC[C@H](NS(=O)(=O)c2cccc(F)c2)[C@@H](CO)O1)C1CCOCC1	none
N/C(=N\C(=S)Nc1ccccc1)c1ccccc1	MLL AF4-AF9 inh 43
COc1cc(NC(=O)CN2C(=O)C(=O)N(CC(C)C)C2=O)cc(OC)c1	INS-1E GSIS act 43
CN(C)CCCNc1cc(C(C)(C)C)nc2c(-c3ccc(Cl)cc3)cnn12	INS-1E GSIS act 411 (no result: MLL AF4-AF9 inh)
COc1cc2[nH]c3c(Cl)ncnc3c2cc1OC	INS-1E GSIS act 54 (no result: MLL AF4-AF9 inh, RAD52 inh, ERAP1 HTS inh)
CO[C@@H]1CN(C)C(=O)c2cc(NC(=O)CC(F)(F)F)ccc2OC[C@@H](C)N(C(=O)c2ccccc2F)C[C@@H]1C	none (no result: RAD54 branch)
COc1cccc(S(=O)(=O)N(C)C[C@@H]2Oc3cc(C4=CCCC4)ccc3S(=O)(=O)N([C@@H](C)CO)C[C@H]2C)c1	none

Source: PubChem (Broad Institute)
